# According to PubChem BioAssay:
# Records with an inconclusive call do not appear. Calls of active or inactive are those of the source.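 The calls were made as follows, unless noted: active = viability loss from added drug above about 55%, and viability with drug at most 40%, in both replicates (limit read from the data, passing the limit was not always enough); inconclusive = both conditions met in only one replicate; inactive = neither replicate meets both conditions.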
# Tests used:
# [1] = Her2 expression decrease, cell viability multiplex – SKBR3 breast tumor cells, AlphaScreen, ATP viability, primary screen (AID 461;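 active = Her2 level under about 52% in both replicate screens, with viability over 70% of control, limit read from the data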;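 as to Her2 level: lower value means less Her2 protein in the cells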;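 as to viability: percent of carrier control wells set as 100% viability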); conditions: SKBR3 Her2 protein level, 18-24 h, measured here: SKBR3 viability, ATP luminescence, at 10 µM
# [2] = target: Receptor tyrosine-protein kinase erbB-2 (Homo sapiens) (UniProt P04626); assay: as above; conditions: 18-24 h, at 10 µM, stronger effect = lower value
# Receptor tyrosine-protein kinase erbB-2 (Homo sapiens), sequence (P04626 whole entry, looked up): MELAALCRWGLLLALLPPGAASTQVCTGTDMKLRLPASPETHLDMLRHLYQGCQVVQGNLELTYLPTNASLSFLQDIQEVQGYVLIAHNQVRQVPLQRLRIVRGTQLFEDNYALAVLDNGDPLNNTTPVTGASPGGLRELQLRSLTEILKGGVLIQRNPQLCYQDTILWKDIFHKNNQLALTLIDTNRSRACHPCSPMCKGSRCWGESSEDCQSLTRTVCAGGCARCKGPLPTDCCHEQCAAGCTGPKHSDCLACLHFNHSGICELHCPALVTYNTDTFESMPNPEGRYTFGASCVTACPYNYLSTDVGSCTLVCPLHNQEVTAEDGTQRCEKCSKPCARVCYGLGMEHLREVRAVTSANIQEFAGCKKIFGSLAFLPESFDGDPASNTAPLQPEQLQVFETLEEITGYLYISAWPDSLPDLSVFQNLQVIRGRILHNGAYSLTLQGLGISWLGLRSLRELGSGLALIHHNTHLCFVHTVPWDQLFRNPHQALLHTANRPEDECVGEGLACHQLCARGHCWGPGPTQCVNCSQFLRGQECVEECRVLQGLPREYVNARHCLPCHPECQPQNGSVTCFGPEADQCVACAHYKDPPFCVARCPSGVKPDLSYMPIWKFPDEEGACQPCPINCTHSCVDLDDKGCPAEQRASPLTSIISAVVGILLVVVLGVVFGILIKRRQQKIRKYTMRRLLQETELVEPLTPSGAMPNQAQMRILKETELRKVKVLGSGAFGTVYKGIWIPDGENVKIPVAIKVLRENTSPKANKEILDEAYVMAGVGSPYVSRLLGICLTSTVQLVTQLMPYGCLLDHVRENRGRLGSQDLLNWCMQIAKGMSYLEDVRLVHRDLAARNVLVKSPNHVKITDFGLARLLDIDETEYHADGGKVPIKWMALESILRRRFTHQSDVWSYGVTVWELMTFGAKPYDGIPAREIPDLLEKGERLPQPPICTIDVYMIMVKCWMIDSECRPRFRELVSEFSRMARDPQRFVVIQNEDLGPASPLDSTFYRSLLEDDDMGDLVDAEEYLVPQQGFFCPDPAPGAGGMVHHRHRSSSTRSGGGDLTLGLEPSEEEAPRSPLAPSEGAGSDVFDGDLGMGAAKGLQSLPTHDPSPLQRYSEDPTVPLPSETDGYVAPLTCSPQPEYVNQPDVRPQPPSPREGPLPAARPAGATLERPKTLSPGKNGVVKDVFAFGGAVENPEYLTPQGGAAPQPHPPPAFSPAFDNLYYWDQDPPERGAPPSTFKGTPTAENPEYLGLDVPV
# [3] = reduced viability of SK-BR-3 breast cancer cells – cell-based, 24 h, human, pilot screen (AID 572;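 active = viability at or below 10% of carrier control in both of two separate runs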;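 also: compound exposure lasted between 18 and 24 h rather than exactly 24 h; 100% = carrier-treated control wells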); conditions: SK-BR-3 viability, CellTiter-Glo luminescence, at 10 µM, stronger effect = lower value
# [4] = HUVEC growth inhibition – cell-based, human, primary screen (AID 575;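 active = viability at or below 30% in both replicate assays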;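 also: 100% = median of untreated cell wells with 0.1% DMSO on each plate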); conditions: HUVEC proliferation, CellTiter-Glo luminescence, 72 h; at 10 µM; stronger effect = lower value
# [5] = H69AR cell proliferation blockers – human, duplicate replicates, primary screen (AID 580;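 active = viability at or under a set limit in both replicates, limit being median viability minus 3 SD, cut at about 48% in these data, passing the limit was not always enough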;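 also: 100% = mean luminescence of untreated wells and 0% = no signal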); conditions: H69AR lung tumor cells viability, ATP luminescence, 72 h; at 10 µM; stronger effect = lower value
# [6] = MRP1 drug-resistance reversers in H69AR cells – cell-based, doxorubicin co-treatment, pilot screen (AID 601); conditions: CellTiter-Glo, 72 h, at 10 µM; for differential viability (reversal): stronger effect = higher value
# [7] = yeast transport mutant growth inhibition pilot in 384-well plates, post-Golgi transport modulator project (AID 636; in the data active = inhibition above about 31%); conditions: absorbance 615 nm, about 18 h, stronger effect = higher value
# [8] = growth suppression of yeast trafficking mutant, preliminary HTS, modulators of trafficking downstream of Golgi apparatus project, 1536-format plate, OD 615 nm (AID 637; in the data active = inhibition above about 30%); conditions: yeast transport mutant growth, absorbance 615 nm, 18 h; stronger effect = higher value
# [9] = S. cerevisiae growth inhibition in permissive medium (OD615), pilot counter-assay for S. cerevisiae lifespan shortening project, permissive growth control (AID 705;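 active = growth inhibition above 25% in both replicates, a cutoff set 3 SD above the mean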); conditions: OD615, 24 h, at 10 µM, stronger effect = higher value
# [10] = S. cerevisiae growth inhibition in restrictive medium, OD615, pilot screen, restrictive growth control, yeast lifespan reduction project (AID 706;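 active = growth inhibition above a set limit, 3 SD over mean compound inhibition, in both replicates, cut at about 43% in these data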;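 also: modified DeaD lifespan yeast strain shifted to restrictive glucose medium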); conditions: OD615, 48 h, at 10 µM, stronger effect = higher value
# [11] = doxorubicin toxicity protection in MRP-1 cells – H69AR cells, CellTiter-Glo, duplicate, MRP-1 activator project, pilot screen (AID 807;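 active = viability increase at or above a cutoff of the median across tested compounds plus 3 SD, cut at about 8.5% in these data, passing the limit was not always enough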;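 also: compound pretreatment 18-22 h then 72 h combined with doxorubicin; 0% = doxorubicin alone and 100% = vehicle without doxorubicin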); conditions: H69AR viability with doxorubicin, CellTiter-Glo luminescence; at 10 µM; stronger effect = higher value
# [12] = viability of HCT116 without oncogenic beta-catenin – human colon tumor cells, pilot screen (AID 823;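 active = cell viability at or below a set limit in both duplicate runs, the limit being the all-compound median minus 4 SD, cut at about 23% in these data, passing the limit was not always enough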;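 also: 0% = wells killed by 20 µM Hyamine and 100% = untreated DMSO cell wells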); conditions: HCT116 beta-catenin knockout viability, CellTiter-Glo, 60 h; at 10 µM; stronger effect = lower value
# [13] = viability of PTEN-null HCT116 cells – cell-based, HCT116 clonal line, CellTiter-Glo, pilot screen (AID 824;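 active = viability at or below 27.92% in each of two runs, the all-compound median minus 4 SD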;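 also: 0% = 20 µM Hyamine control and 100% = vehicle cell control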); conditions: HCT116 PTEN-deleted viability, 60 h, at 10 µM, stronger effect = lower value
# [14] = RAM pathway blockade in budding yeast – dse1pr::URA3 reporter, 5-FOA selection, pilot screen (AID 869;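 active = inhibition over a set limit, the all-compound mean plus 3 SD, in both replicate runs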;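 also: 0% = DMSO wells with no growth and 100% = 10 µM 1-NA-PP1 with full growth; RAM network block rescues cells from 5-FOA so hits raise OD615 growth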); conditions: S. cerevisiae dse1pr::URA3 5-FOA growth, OD615, 2 d; at 10 µM; stronger effect = higher value; strain carries analog-sensitive mutant Cbk1 kinase
# [15] = RAM signaling pathway blockade in yeast – S. cerevisiae, Pdr1DBD-CYC8 efflux-inhibited sensitized strain, primary screen (AID 1298;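 active = RAM network inhibition above 8.4% in each of two replicates, 3 SD over the compound average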;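 also: 0% = DMSO untreated cells without growth and 100% = 10 µM 1-NA-PP1 full growth; higher means more yeast growth rescued from 5-FOA killing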); conditions: S. cerevisiae cbk1-as DSE1-URA3 strain, 5-FOA growth OD615, 2 d; at 50 µM; stronger effect = higher value
# [16] = H69AR cells + 2 uM doxorubicin, measured here: viability with 2 uM doxorubicin, stronger effect = lower value
# [17] = H69AR cells, compound alone cytotoxicity
Compound,viability [1] [%],Her2 level [2],viability [3],viability [4],viability [5],differential viability (reversal) ([6]; H69AR cells + 2 uM doxorubicin),"viability [6, 16] [%]","viability [6, 17] [%]",inhibition [7],inhibition [8],growth inhibition [9],growth inhibition [10],viability increase [11],viability [12],viability [13],inhibition [14],RAM network inhibition [15]
Cc1cc(C)cc(N(CC(=O)NC2CCC(C)CC2)S(=O)(=O)c2c(C)noc2C)c1 (stereo not drawn),104,101% (inactive),104% (inactive),94% (inactive),88.1% (inactive),4.2% (inactive),83.8,88.1,-3.59% (inactive),-5.67% (inactive),-23.2% (inactive),-18.5% (inactive),-1.82% (inactive),97.5% (inactive),94.9% (inactive),2.36% (inactive),11.3% (inactive)
CCCn1c(NCc2cc(C)ccc2O)nc2ccccc21,94.5,106% (inactive),94.5% (inactive),69.4% (inactive),77.9% (inactive),1.94% (inactive),76,77.9,-1.73% (inactive),9.68% (inactive),-4.45% (inactive),-8.17% (inactive),-4.6% (inactive),53.6% (inactive),60.1% (inactive),-0.08% (inactive),0.33% (inactive)
O=C(c1ccc(CSCc2ccccc2F)o1)N1CCN(c2ccc(N3CCOCC3)nn2)CC1,84.5,76% (inactive),84.5% (inactive),54.7% (inactive),79.7% (inactive),-5.4% (inactive),85,79.7,0.9% (inactive),-0.17% (inactive),1.75% (inactive),17.4% (inactive),-4.06% (inactive),83.6% (inactive),89.7% (inactive),1.54% (inactive),2.93% (inactive)
CCCC(=O)NCCc1cc2c(C)ccc(C)c2[nH]c1=O,106,93% (inactive),106% (inactive),110% (inactive),98.8% (inactive),12.1% (inactive),86.7,98.8,-5.6% (inactive),9.33% (inactive),-4.56% (inactive),-10.1% (inactive),-0.5% (inactive),111% (inactive),103% (inactive),0.625% (inactive),0.95% (inactive)
CCC1CCCCN1CCCNC(=O)CC1Oc2ccc(C)cc2NC1=O (stereo not drawn),110,97.5% (inactive),110% (inactive),74.3% (inactive),89.1% (inactive),-3.82% (inactive),92.9,89.1,-2.27% (inactive),-0.49% (inactive),2.28% (inactive),0.165% (inactive),-3.12% (inactive),95% (inactive),91.1% (inactive),1.57% (inactive),2.53% (inactive)
COc1cc2c(cc1OC)C(c1ccc(C)o1)CC(=O)N2 (stereo not drawn),81.5,87.5% (inactive),81.5% (inactive),86.2% (inactive),89.4% (inactive),9.42% (inactive),80,89.4,-0.13% (inactive),4.33% (inactive),-3.98% (inactive),1.56% (inactive),-4.72% (inactive),80% (inactive),78.2% (inactive),1.21% (inactive),0.73% (inactive)
CCOC(=O)N1CCN(C(=O)COc2ccc(S(=O)(=O)NC(C)C)cc2)CC1,96,105% (inactive),96% (inactive),106% (inactive),90.3% (inactive),0.365% (inactive),90,90.3,-5.07% (inactive),2.33% (inactive),-17.6% (inactive),-20.2% (inactive),-0.64% (inactive),96.2% (inactive),93% (inactive),1.71% (inactive),7.54% (inactive)
CC(=O)N(c1ccc(Br)cc1)C1C=CS(=O)(=O)C1 (stereo not drawn),100,96% (inactive),100% (inactive),87.9% (inactive),88.8% (inactive),4.71% (inactive),84.1,88.8,-5.33% (inactive),1.5% (inactive),-6.33% (inactive),-16.4% (inactive),-0.84% (inactive),107% (inactive),96% (inactive),2.17% (inactive),-0.25% (inactive)
CCOC(=O)N1CCC(c2cc(=O)n3[nH]c(C)c(-c4ccc(F)cc4)c3n2)CC1,67,80.5% (inactive),67% (inactive),7% (active),21.3% (active),-44.2% (inactive),65.5,21.3,0.38% (inactive),-0.33% (inactive),2.81% (inactive),9.87% (inactive),0.52% (inactive),15.8% (active),19.7% (active),0.04% (inactive),0.41% (inactive)
Cc1nnc(NC(=O)CSc2nc3c(c(=O)n2C)SC(C)C3)s1 (stereo not drawn),89,80% (inactive),89% (inactive),79.4% (inactive),84.8% (inactive),4.81% (inactive),80,84.8,-6.27% (inactive),4.17% (inactive),-11.1% (inactive),-18.2% (inactive),0.31% (inactive),104% (inactive),99.6% (inactive),2.09% (inactive),9.95% (inactive)
CCN(CC)C(=O)C1CCCN(c2ncnc3c2cnn3-c2ccc(Cl)cc2)C1 (stereo not drawn),94.5,96.5% (inactive),94.5% (inactive),49.2% (inactive),86.1% (inactive),2.38% (inactive),83.7,86.1,-4.4% (inactive),-2.17% (inactive),-7.13% (inactive),5.38% (inactive),3.1% (inactive),66% (inactive),69.7% (inactive),0.62% (inactive),-2.04% (inactive)
CCCc1cc(C(=O)Nc2ccccc2SC)no1,86,90.5% (inactive),86% (inactive),104% (inactive),81.1% (inactive),-3.34% (inactive),84.4,81.1,0.9% (inactive),5.67% (inactive),-11.4% (inactive),-21.2% (inactive),-3.07% (inactive),100% (inactive),93.4% (inactive),0.2% (inactive),1.56% (inactive)
CCOC(=O)c1ccc(NS(=O)(=O)c2ccc3c(c2)oc(=O)n3C)cc1,132,118% (inactive),132% (inactive),118% (inactive),113% (inactive),7.4% (inactive),105,113,-0.77% (inactive),-2.17% (inactive),-0.745% (inactive),3.2% (inactive),1.82% (inactive),101% (inactive),86.4% (inactive),0.865% (inactive),2.11% (inactive)
CCOC(=O)Cn1c(CCC(=O)O)ccc1-c1ccc(F)cc1,99,101% (inactive),99% (inactive),106% (inactive),84.3% (inactive),-8.34% (inactive),92.6,84.3,-5.6% (inactive),3.33% (inactive),-9.79% (inactive),-2.42% (inactive),-2.3% (inactive),102% (inactive),101% (inactive),0.72% (inactive),2.74% (inactive)
CC(C)(C)NC(=O)Cn1c(=O)oc2ccc(Cl)cc21,96,104% (inactive),96% (inactive),96.5% (inactive),92.9% (inactive),28.8% (inactive),64.1,92.9,-2.4% (inactive),0.83% (inactive),5.54% (inactive),5.01% (inactive),-4.63% (inactive),106% (inactive),100% (inactive),0.38% (inactive),7.56% (inactive)
CN(C)CCN1C(=O)C(O)=C(C(=O)c2cc3ccccc3o2)C1c1ccc(N(C)C)cc1 (stereo not drawn),98.5,105% (inactive),98.5% (inactive),94.1% (inactive),90.2% (inactive),1.66% (inactive),88.5,90.2,-3.47% (inactive),1.17% (inactive),-14.2% (inactive),-14.1% (inactive),-0.2% (inactive),105% (inactive),103% (inactive),0.685% (inactive),2.42% (inactive)
Cn1cccc1Cc1nnc(SCC(=O)NCc2ccc(F)cc2)n1-c1ccc(F)cc1,94.5,108% (inactive),94.5% (inactive),80.9% (inactive),89% (inactive),-4% (inactive),93,89,-1.07% (inactive),13.3% (inactive),-3.33% (inactive),8.56% (inactive),-0.43% (inactive),97.6% (inactive),93.4% (inactive),2.13% (inactive),6.3% (inactive)
Cc1c(C#N)c2ncnc(-c3ccccc3)c2n1-c1ccccc1,106,101% (inactive),106% (inactive),85.5% (inactive),71.8% (inactive),52.5% (inactive),19.3,71.8,-3.64% (inactive),-4.92% (inactive),-10.9% (inactive),-15.3% (inactive),-5.64% (inactive),91% (inactive),85.9% (inactive),0.395% (inactive),5.06% (inactive)
COC(=O)Cn1c(CN2CCN(c3ccccc3F)CC2)nc2c1c(=O)n(C)c(=O)n2C,104,95% (inactive),104% (inactive),95.3% (inactive),93.8% (inactive),6.45% (inactive),87.3,93.8,-3.73% (inactive),3.33% (inactive),-7.25% (inactive),-1.94% (inactive),0.3% (inactive),97.4% (inactive),90.1% (inactive),2.47% (inactive),6.25% (inactive)
